Screening results deposited in PubChem BioAssay by National Center for Advancing Translational Sciences (NCATS).
D1 antagonist – human D1 dopamine receptor antagonism | HEK293 TREx D1 cells, calcium flux, dopamine EC80; stronger effect = lower value | activity change, negative = inhibition, % at 10 µM | AID 504652 | hit rate 3.2% among 360,000; in the data active means activity change below about -30%; further: on the % scale 0 is the no-effect control and ±100 the full control effect
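After overnight tetracycline induction at 30 C, force-coupled D1 HEK293 cells took up a no-wash calcium dye at room temperature. Compounds were added and monitored 180 s, and the response to EC80 dopamine was then recorded.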
DRD3 antagonist – antagonists of human D3 dopamine receptor; P35462; D3R cells, DiscoveRx beta-arrestin luminescence, antagonist mode; stronger effect = lower value; max response, negative = inhibition, %; hit rate 2.5% among 360,000; AID 652054; in the data active means max response below about -50%; inconclusive means no clear call, values can overlap the other calls; further: on the % scale 0 is the no-effect control and ±100 the full control effect
Target sequence (P35462 whole entry, looked up): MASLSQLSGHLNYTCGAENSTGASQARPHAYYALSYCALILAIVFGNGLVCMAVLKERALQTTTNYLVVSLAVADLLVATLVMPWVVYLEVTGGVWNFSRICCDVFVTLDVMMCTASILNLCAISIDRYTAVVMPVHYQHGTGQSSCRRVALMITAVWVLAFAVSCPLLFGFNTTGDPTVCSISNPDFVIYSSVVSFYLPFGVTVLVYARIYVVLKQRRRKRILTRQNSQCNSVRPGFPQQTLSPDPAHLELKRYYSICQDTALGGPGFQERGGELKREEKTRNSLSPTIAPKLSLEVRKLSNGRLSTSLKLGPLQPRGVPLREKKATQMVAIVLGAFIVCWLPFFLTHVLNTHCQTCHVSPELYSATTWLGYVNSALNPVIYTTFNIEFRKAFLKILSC
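Cells plated overnight at 1500 cells/well, then exposed to library compounds with dopamine controls for 90 minutes at 37 degrees C. DiscoveRx reagent added for 30–60 minutes at room temperature; luminescence read, quantitative HTS format.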
D1 ag – agonists of human D1 dopamine receptor; P21728; HEK293 T-REx D1 cells, calcium flux, agonist mode; activation, % at 2 µM; hit rate 1% among 360,000; in the data active means activation above about 30%; further: 0% is about no effect
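Inducible HEK293 T-REx D1 cells, force-coupled to calcium signalling, were plated at 4000 cells/well with tetracycline and held overnight at 30 C. After no-wash calcium dye loading, compound-evoked calcium rise over 180 s flagged agonists.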
D3 ag – D3 dopamine receptor (human) agonism; P35462; D3R DiscoveRx beta-arrestin cells, luminescence, 90 min; max activation, %; hit rate 0.58% among 410,000; AID 652048; in the data active means max activation above about 30%; further: 0% is about no effect
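Agonist mode: compounds and dopamine controls were applied to plated cells for 90 min at 37 degrees C after an overnight attachment at 1500 cells/well. Luminescent read-out followed 30 - 60 minutes at room temperature with DiscoveRx detection reagent.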
D1 potentiator – potentiators of human D1 dopamine receptor; HEK293 TREx D1 cells, calcium flux, dopamine EC20 potentiation; potentiation, % at 10 µM; AID 504651; hit rate 0.036% among 360,000; in the data active means potentiation above about 30%; further: 0% is about no effect
Active calls of the source: *; ? = inconclusive; nt = no result shown. An excerpt weighted towards active compounds, which were near 6.1% of everything screened.

SMILES | D1 antagonist | DRD3 antagonist | D1 ag | D3 ag | D1 potentiator
COc1ccc([N+](=O)[O-])cc1/C=N/NC(=O)CNC(=O)C(c1ccccc1)c1ccccc1 | -32* | 0 | 2 | -19 | -8
CC(=O)NCCNC(=O)C1(C)Cc2c(-c3ccccc3)ccnc2O1 (stereo unspecified) | nt | 0 | nt | -3 | nt
COc1cc(C2c3c(oc4ccccc4c3=O)C(=O)N2c2nnc(C(C)C)s2)cc(OC)c1OC (stereo unspecified) | 8 | nt | 0 | 5 | 3
O=c1c2c(nc3nc(NCc4ccccc4Cl)[nH]n13)CCC2 | -36* | nt | 2 | nt | -1
COc1ccc(CC2(CO)CCN(Cc3cnc(-c4ccccc4C)nc3)CC2)cc1 | -2 | -9 | 2 | -11 | -2
Cc1ccccc1-c1noc(CSc2nnc(-c3ccncc3)n2-c2ccc(F)cc2)n1 | -5 | nt | 1 | 6 | -5
Cc1nn(C)c(C(=O)NC(=S)Nc2ccccc2O)c1Cl | -41* | ? | 2 | -12 | -8
Cc1cc(Cl)c2ccc3ccccc3c2n1 | -2 | 0 | 2 | -3 | -1
CCCN(C(=O)CCc1nc(-c2ccc(C)cc2)no1)c1ccc(OCC)cc1 | -5 | nt | 10 | -3 | -1
CC(C)Nc1nc(NC(C)C)nc(N(C)N)n1 | -15 | -53* | 10 | -10 | -6
Cc1ccc(S(=O)(=O)/N=C2/NC(=O)/C(=C\c3cc(Br)cc(Br)c3O)S2)cc1 | -52* | -53* | 276* | -6 | 11
Cc1ccc(-c2nc3cc(C(C)C)ccc3o2)cc1NC(=O)c1cc([N+](=O)[O-])ccc1N1CCOCC1 | -11 | nt | 1 | 3 | -4
O=C(NC(c1ccc2c(c1)OCO2)c1ccccn1)C1CCN(CCOc2ccccc2)CC1 (stereo unspecified) | nt | -72* | nt | 8 | nt
COc1ccc(CCNC(=O)C(=O)NCC(c2ccco2)S(=O)(=O)c2ccccc2)cc1OC (stereo unspecified) | nt | nt | -2 | -20 | -3
Cc1ccc(NC(=S)NC2CC3CCCC(C2)N3Cc2cccs2)cc1 (stereo unspecified) | -87* | -71* | 14 | -30 | -10
O=C(NCc1ccccc1F)C1CCN(c2nnc(-n3cccc3)s2)CC1 | 7 | nt | 0 | 1 | -5
c1coc(-c2nc3n(n2)C2(CCCCC2)[C@@H]2CCCC[C@@H]2N3)c1 | 19 | nt | 1 | 13 | 2
COc1ccc(CN2C(=O)C(C)Nc3ncnc(N4CCOCC4)c32)cc1 (stereo unspecified) | nt | -1 | nt | -5 | nt
CCOc1cccc2sc(NC(=O)CS(=O)(=O)c3ccc(C)cc3)nc12 | nt | nt | 0 | -8 | 2
O=C(CCc1nnc(Cc2c[nH]c3ccccc23)o1)NCC1CC12CCCCC2 (stereo unspecified) | 4 | ? | 1 | -12 | -2
O=C(COc1ccccc1O)NCCN1CCOCC1 | 25 | -1 | 2 | -15 | 3
CC(CCc1ccc(O)cc1)NC(c1ccccc1)c1ccc(Cl)cc1 (stereo unspecified) | -3 | -1 | 14 | -14 | -8
COc1ccc(N(C(=O)c2ccco2)C(C(=O)NC2CCCCC2)c2cccs2)cc1OC (stereo unspecified) | 6 | -19 | 2 | 7 | -4
Cc1[nH]n(C(N)=S)c(=O)c1N=Nc1ccc(S(=O)(=O)N2CCCC2)cc1 | -30 | -78* | 0 | 5 | -23
CCn1c(SCC(=O)c2ccc(Cl)cc2)nnc1-c1ccoc1C | 29 | -61* | -3 | -9 | 4
SMILES | D1 antagonist | DRD3 antagonist | D1 ag | D3 ag | D1 potentiator
O=C(Nc1ccccc1)OCCN1CCN(Cc2ccccc2)CCC1=O | 37 | 26 | -1 | -2 | -7
O=C(COC(=O)CCc1nc2ccccc2c(=O)[nH]1)Nc1ccccc1Cl | -41* | 18 | 1 | 7 | 5
CCCC(=O)O[C@]1(C(=O)COC(C)=O)CC[C@H]2[C@@H]3C[C@H](F)C4=CC(=O)C=C[C@]4(C)[C@@]3(F)[C@@H](O)C[C@@]21C | 12 | 9 | 2 | 2 | 4
O=C(CCN1CCN(c2ccccc2)CC1)Nc1cccc(Br)c1 | -11 | -73* | 6 | 3 | -2
Cc1oc2ccc(O)c(CN(C)Cc3ccccc3)c2c1C(=O)Nc1ccccc1 | -44* | nt | -2 | -11 | -4
COc1cccc(NC(=S)N2CCN(c3ccc([N+](=O)[O-])cc3)CC2)c1 | 5 | 0 | 5 | -2 | -2
Cc1ccc(-c2nc3ccccc3c(=O)n2NC(=O)COc2ccccc2)cc1 | -5 | 7 | 1 | 4 | -4
C/C(=N\O)c1ccc(Cl)c(Cl)c1 | -49* | -13 | 1 | -1 | -8
COc1ccc(-c2nc3ccccc3s2)cc1NC(=O)c1cccc(F)c1 | -30* | nt | 1 | 6 | -1
COc1ccc(-c2ccoc2)cc1[C@H]1[C@H]2C=CC[C@@H](C)[C@@H]2C(=O)N1Cc1ccccc1 | 22 | -56* | 6 | -45 | 0
CCc1ccc(NC(=O)c2cc3sc(Cl)cc3n2C)cc1 | -43* | nt | 3 | -17 | -5
COCCNC(=O)c1c(NC(=O)Cc2coc3cc(C)ccc23)sc2c1CCCC2 | -1 | nt | 1 | 8 | 2
CCCCCCCCCCOC(=O)Cn1c(COc2ccccc2OC)[n+](C)c2ccccc21 | -23 | -5 | 183* | -11 | 17
O=C(CCN1Cc2ccccc2C1)c1ccc2c(c1)OCCO2 | -8 | -52* | 3 | -29 | -4
COC(=O)c1[nH]c2cccc(OC)c2c1NC(=O)CCN1CCN(c2ccccc2F)CC1 | -57* | nt | 4 | nt | -9
CCc1ccc(S(=O)(=O)c2nnn(-c3cccc(C)c3)c2N)cc1 | -30* | nt | 64* | 1 | 1
O=c1[nH]c2ccccc2nc1/C=C/c1ccc(O)cc1 | 1 | 15 | 45* | 5 | -5
COc1cc(OC)cc(-n2nnnc2SCC(=O)NC2CCCC2)c1 | 0 | -71* | -3 | 3 | 5
CCCCc1c(O)c2ccccc2[nH]c1=O | 22 | 2 | 3 | 8 | -4
CNC(=O)C(=O)NCC1OCCCN1S(=O)(=O)c1ccc(F)cc1C (stereo unspecified) | -54* | 6 | 1 | -3 | -11
OCCN1CCN(C2CCC(c3ccc(F)cc3)c3ccc(F)cc32)CC1 (stereo unspecified) | nt | -63* | nt | -21 | nt
Cc1nn(C)c(Cl)c1CN1CCCC(C(=O)Nc2cccc(-n3cccn3)c2)C1 (stereo unspecified) | -35* | -11 | 5 | -9 | -3
